MMP13 inh = blocks human MMP13 activity. AID 570. inhibition, % at 4 µM. MMP-13 fTHP FRET cleavage, Mca fluorescence. 65,000 tested, 0.07% active;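 active means inhibition above the mean of compound-free control plate wells plus 3 SD, cut at about 14% in these data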
CD11b adhes enh = CD11b/CD18-fibrinogen binding enhancement. K562 CD11b/CD18 adhesion to fibrinogen, ATPlite luminescence. activation, % at 10 µM. 93,000 tested, 0.07% active. AID 1499;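 active means 10 µM primary screen giving 50% or more activity, confirmed by 40% or more on retest at that dose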
Target sequence (P05107 whole entry, looked up, other chains not shown): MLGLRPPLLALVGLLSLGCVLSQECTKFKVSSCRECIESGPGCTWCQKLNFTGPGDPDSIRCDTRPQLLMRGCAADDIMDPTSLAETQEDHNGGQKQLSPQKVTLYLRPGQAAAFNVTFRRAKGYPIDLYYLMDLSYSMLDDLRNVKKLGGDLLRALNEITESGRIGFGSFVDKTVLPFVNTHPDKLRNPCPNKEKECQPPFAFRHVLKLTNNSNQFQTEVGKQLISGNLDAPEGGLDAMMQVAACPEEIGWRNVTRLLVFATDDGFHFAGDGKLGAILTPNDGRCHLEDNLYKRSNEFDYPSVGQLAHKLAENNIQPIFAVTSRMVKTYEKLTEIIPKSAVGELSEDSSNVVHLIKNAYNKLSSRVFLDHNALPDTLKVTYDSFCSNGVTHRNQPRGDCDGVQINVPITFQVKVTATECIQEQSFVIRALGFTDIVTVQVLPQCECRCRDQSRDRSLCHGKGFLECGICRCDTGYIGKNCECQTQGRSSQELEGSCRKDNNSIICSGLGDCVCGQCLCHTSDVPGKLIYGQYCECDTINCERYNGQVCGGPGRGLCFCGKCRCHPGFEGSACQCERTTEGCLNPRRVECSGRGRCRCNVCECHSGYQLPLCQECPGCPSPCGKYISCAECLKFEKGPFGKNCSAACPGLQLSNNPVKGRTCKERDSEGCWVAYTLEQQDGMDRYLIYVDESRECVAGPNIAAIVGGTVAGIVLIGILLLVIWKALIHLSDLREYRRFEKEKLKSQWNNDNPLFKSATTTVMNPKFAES
CD11b adhes inh = blocks human CD11b/CD18 adhesion to fibrinogen; 93,000 tested, 0.54% active; inhibition, % at 10 µM; AID 1497; P05107+P11215; K562 CD11b/CD18 adhesion to fibrinogen, ATPlite luminescence; Mn2+ added to activate the integrin;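 active means primary inhibition of 50% or more at 10 µM, then 40% or more on retest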
FAK inh = blocks human focal adhesion kinase activity; 97,000 tested, 0.84% active; inhibition, %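 (tested at 7 µM)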; Q05397; biochemical FAK kinase activity assay
FAK inh confirm = FAK (human) inhibition confirmed; AID 794; 750 tested, 28% active; inhibition, % at 7 µM; FAK kinase biochemical inhibition assay; shares compounds with FAK inh
A number is an active result. Sampled rows, rich in hits. Any-hit rate of the full collection: about 1.1%. Unless noted, no stated cut-off is given here; in the data, active means inhibition above about 19%; inactive means the rest.

Results for CCn1c(SCC(=O)Nc2ccc3c(c2)c2ccccc2n3CC)nnc1-c1ccco1 ?
MMP13 inh: inactive; FAK inh: 30; FAK inh confirm: inactive

How did C=CCn1c(CNC(=O)CCC)nc2ccccc21 do in these assays?
MMP13 inh: inactive; FAK inh: inactive

Results for O=P(O)(O)c1ccccc1OCCCCCOc1ccccc1P(=O)(O)O ?
MMP13 inh: inactive; CD11b adhes enh: inactive; CD11b adhes inh: inactive; FAK inh: 88.0; FAK inh confirm: 65.8

How did CC(C)(C)n1nc(-c2ccc(Cl)cc2)c2c(N)ncnc21 do in these assays?
FAK inh: 26; FAK inh confirm: inactive

How did CCOC(=O)c1cc2sc(C)cc2n1CC(=O)N(CC)CC do in these assays?
FAK inh: 30; FAK inh confirm: inactive

What do the screens show for `O=C(Nc1ccccc1)c1cc2ccccc2o1`?
FAK inh: inactive

How did COC(=O)/C(=C/Nc1ccc(O)cc1)[N+](=O)[O-] do in these assays?
CD11b adhes enh: inactive; CD11b adhes inh: inactive; FAK inh: 38; FAK inh confirm: inactive

How did Cc1cc2nnc(SC(C)C#N)n2c2ccccc12 (stereo not drawn) do in these assays?
MMP13 inh: inactive; FAK inh: 35; FAK inh confirm: inactive

How did Cc1cccc(C)c1N1CCN(c2ccc3nnc(C(F)(F)F)n3n2)CC1 do in these assays?
CD11b adhes enh: inactive; CD11b adhes inh: inactive; FAK inh: inactive

What do the screens show for `c1ccc(-c2ccc(-c3nc(-c4ccccn4)no3)cc2)cc1`?
CD11b adhes enh: inactive; CD11b adhes inh: inactive; FAK inh: inactive

How did CCOC(=O)CSC(CC)C(=O)Nc1nnc(C(C)C)s1 (stereo not drawn) do in these assays?
MMP13 inh: inactive; FAK inh: inactive

How did Cc1ccc(C)c2nc(SCC(=O)N3CCCc4ccccc43)c(C#N)cc12 do in these assays?
CD11b adhes enh: inactive; CD11b adhes inh: inactive; FAK inh: inactive

How did COC(=O)c1sc(S(=O)(=O)Nc2ccc3cn[nH]c3c2)c(C(=O)OC)c1C do in these assays?
MMP13 inh: inactive; CD11b adhes enh: inactive; CD11b adhes inh: inactive; FAK inh: inactive

Results for CC1=NN(c2ccc(C(=O)OC(C)C)cc2)C(=O)/C1=C\C=C\c1ccco1 ?
FAK inh: inactive

Results for CCC(=O)n1nc(-c2ccccc2)nc1SCC(=O)Nc1ccc(C)cc1 ?
FAK inh: inactive

What do the screens show for `COC(=O)c1sc2cnccc2c1N`?
MMP13 inh: inactive; CD11b adhes enh: inactive; CD11b adhes inh: inactive; FAK inh: 24; FAK inh confirm: inactive

Results for O=P(O)(O)c1ccccc1OCc1ccccc1 ?
MMP13 inh: inactive; CD11b adhes enh: inactive; CD11b adhes inh: inactive; FAK inh: 83.8; FAK inh confirm: 80.8

Results for O=C1NC(=O)[C@@H]2C3c4ccccc4C=CN3[C@H](C(=O)c3cccs3)[C@H]12 (stereo partly drawn) ?
MMP13 inh: inactive; CD11b adhes enh: inactive; CD11b adhes inh: inactive; FAK inh: 20.4; FAK inh confirm: inactive

What do the screens show for `CN1CCN(CCCNC(=O)c2ccc3c(c2)N(Cc2ccccc2)CCS3)CC1`?
MMP13 inh: inactive; CD11b adhes enh: inactive; CD11b adhes inh: inactive; FAK inh: inactive

What do the screens show for `Cc1ccc(-c2nc3ccccc3s2)cc1NC(=O)c1cc(-n2cnnc2)ccc1Cl`?
FAK inh: 29.4; FAK inh confirm: inactive

What do the screens show for `CCOc1ccc(-c2nnc3sc(COc4ccc(Cl)cc4)nn23)cc1`?
MMP13 inh: inactive; CD11b adhes enh: inactive; CD11b adhes inh: inactive; FAK inh: 21; FAK inh confirm: inactive

What do the screens show for `O=c1[nH]ncc2c3ccccc3n(Cc3ccccc3)c12`?
MMP13 inh: inactive; FAK inh: 20.0; FAK inh confirm: inactive

How did CC1CCCN(Cc2c(O)ccc3c(=O)c(-c4nc5ccccc5s4)c(N)oc23)C1 (stereo not drawn) do in these assays?
FAK inh: 34.2; FAK inh confirm: inactive

How did Cc1nnc(NC(=O)CSc2nc(C(C)C)nc3ccccc23)s1 do in these assays?
CD11b adhes enh: inactive; CD11b adhes inh: inactive; FAK inh: 46.1; FAK inh confirm: 22.8

What do the screens show for `COc1ccc(O)c(/C=N/NC(=O)c2ccc(OCc3cccc(Br)c3)cc2)c1`?
FAK inh: 19; FAK inh confirm: inactive

Results for COc1cc2cc(CN(Cc3nnnn3Cc3ccco3)C3CCCCC3)c(=O)[nH]c2cc1OC ?
MMP13 inh: inactive; CD11b adhes enh: inactive; CD11b adhes inh: inactive; FAK inh: inactive

What do the screens show for `Cc1ccc(S(=O)(=O)N2CCN(Cc3cc(C(C)C)ccc3O)CC2)cc1`?
MMP13 inh: inactive; CD11b adhes enh: inactive; CD11b adhes inh: inactive; FAK inh: inactive

What do the screens show for `Cc1ccc(-c2n[nH]c(=S)n2/N=C/C=C\c2ccccc2[N+](=O)[O-])cc1`?
CD11b adhes enh: inactive; CD11b adhes inh: inactive; FAK inh: 29.1; FAK inh confirm: inactive

How did c1ccc(-c2noc(CSc3nnc(Cc4cccs4)n3-c3ccccc3)n2)cc1 do in these assays?
MMP13 inh: inactive; FAK inh: inactive

How did Nc1ncnc2nc(Sc3ccc(Cl)cc3)[nH]c12 do in these assays?
MMP13 inh: inactive; CD11b adhes enh: inactive; CD11b adhes inh: inactive; FAK inh: inactive

Results for c1ccc2c(c1)CCN2CCN1CCc2ccccc21 ?
MMP13 inh: inactive; CD11b adhes enh: inactive; CD11b adhes inh: inactive

Results for CCn1c(SCC(=O)c2ccc(O)c(O)c2)nnc1-c1ccc(C)cc1 ?
CD11b adhes enh: inactive; CD11b adhes inh: inactive; FAK inh: inactive

What do the screens show for `Cc1ccccc1-c1ccc(Nc2ccc(N3CCOCC3)cc2)nn1`?
MMP13 inh: inactive; CD11b adhes enh: inactive; CD11b adhes inh: inactive; FAK inh: 31; FAK inh confirm: 33

What do the screens show for `CCc1c(C)nc(SCC(=O)c2cccs2)c(C#N)c1C`?
CD11b adhes enh: inactive; CD11b adhes inh: inactive; FAK inh: 30.4; FAK inh confirm: 25.9

Results for Cc1ccc(-c2nc(N)c3c(-c4ccc(C)cc4)nn(C(C)(C)C)c3n2)cc1 ?
CD11b adhes enh: inactive; CD11b adhes inh: inactive; FAK inh: inactive

What do the screens show for `N=c1oc2c3c4c(cc2cc1C(=O)Nc1ccccc1)CCCN4CCC3`?
MMP13 inh: inactive; CD11b adhes enh: inactive; CD11b adhes inh: inactive; FAK inh: 29; FAK inh confirm: inactive

How did CCn1c(C)cc(/C=C2\SC(=O)N(CC(=O)Nc3ccc(C)c(C)c3)C2=O)c1C do in these assays?
FAK inh: inactive

What do the screens show for `CNc1cccccc1=S`?
MMP13 inh: inactive; CD11b adhes enh: inactive; CD11b adhes inh: inactive; FAK inh: 44; FAK inh confirm: inactive

Results for O=C(O)c1ccccc1OCCOCCOc1ccccc1C(=O)O ?
MMP13 inh: inactive; CD11b adhes enh: inactive; CD11b adhes inh: inactive; FAK inh: 38; FAK inh confirm: 34

Results for O=C(COc1ccc2ccccc2c1Br)Nn1cnnc1 ?
MMP13 inh: inactive; CD11b adhes enh: inactive; CD11b adhes inh: inactive; FAK inh: inactive

What do the screens show for `O=C(CSc1ncn[nH]1)NCCCc1ccccc1`?
MMP13 inh: inactive; CD11b adhes enh: inactive; CD11b adhes inh: inactive; FAK inh: inactive

How did COc1ccc(N(Cc2ccco2)C(=O)c2ccccc2F)cc1OC do in these assays?
MMP13 inh: inactive; CD11b adhes enh: inactive; CD11b adhes inh: inactive; FAK inh: inactive
